# From PMC7862700, “An all-to-all approach to the identification of sequence-specific readers for epigenetic DNA modifications on cytosine”
# Legend:
# Assay in all cases: DAPPL (digital affinity profiling via proximity ligation, sequencing); 10 mM Tris-HCl pH 7.5, 50 mM NaCl, 1 mM DTT, 4% glycerol, room temperature, 30 min; GST-TFs on glutathione beads, 16-mer random dsDNA library, 0.1% formaldehyde crosslink after washing; high values mean tight binding
# FEV = target: T1, FEV (Homo sapiens, UniProt Q99581 1-238); details: protein: recombinant; tags: N-terminal GST; dsDNA, one strand shown
# T1 sequence: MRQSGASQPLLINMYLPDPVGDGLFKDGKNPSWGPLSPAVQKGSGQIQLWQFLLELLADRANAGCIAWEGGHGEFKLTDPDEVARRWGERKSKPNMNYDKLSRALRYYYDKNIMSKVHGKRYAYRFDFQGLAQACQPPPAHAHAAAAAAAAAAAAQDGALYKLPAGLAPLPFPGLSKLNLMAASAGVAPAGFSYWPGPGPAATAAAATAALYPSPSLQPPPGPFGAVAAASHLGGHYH
# Outline: (§1)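 Binding signal is given per hexamer as its read frequency for a factor divided by its frequency in the tag-only sample. GST-fused human transcription factors were expressed in yeast, captured on glutathione beads, barcoded with DNA and pooled with that sample, then incubated with 200 nmole of a 16-mer random double-stranded DNA library in Tris/NaCl/DTT/glycerol buffer for 30 min at room temperature. The pools were then washed, crosslinked, proximity-ligated, amplified by PCR and sequenced on an Illumina NextSeq500.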
# ETV5 = ETV5 (Homo sapiens, UniProt P41161 1-510); details: protein: recombinant; tags: N-terminal GST; dsDNA, one strand shown
# ETV5, sequence (P41161 whole entry): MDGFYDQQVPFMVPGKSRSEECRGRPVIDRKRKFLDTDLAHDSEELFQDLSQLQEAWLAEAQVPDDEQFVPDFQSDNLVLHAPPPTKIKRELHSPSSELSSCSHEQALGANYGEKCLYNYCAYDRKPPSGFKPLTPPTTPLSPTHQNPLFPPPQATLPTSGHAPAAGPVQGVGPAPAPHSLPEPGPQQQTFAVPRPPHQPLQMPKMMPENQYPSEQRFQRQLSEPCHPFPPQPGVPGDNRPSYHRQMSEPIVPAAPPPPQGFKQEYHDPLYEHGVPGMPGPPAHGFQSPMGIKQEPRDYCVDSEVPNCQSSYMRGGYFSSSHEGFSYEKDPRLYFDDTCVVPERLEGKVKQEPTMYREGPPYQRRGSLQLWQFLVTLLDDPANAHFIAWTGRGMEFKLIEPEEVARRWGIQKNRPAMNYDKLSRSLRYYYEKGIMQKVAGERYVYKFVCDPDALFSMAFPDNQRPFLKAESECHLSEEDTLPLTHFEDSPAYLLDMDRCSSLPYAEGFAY
# Outline: as §1
# HSF1 = HSF1 (Homo sapiens, UniProt Q00613 1-529); details: protein: recombinant; tags: N-terminal GST; chain copies: 3; dsDNA, one strand shown
# HSF1, sequence (Q00613 whole entry): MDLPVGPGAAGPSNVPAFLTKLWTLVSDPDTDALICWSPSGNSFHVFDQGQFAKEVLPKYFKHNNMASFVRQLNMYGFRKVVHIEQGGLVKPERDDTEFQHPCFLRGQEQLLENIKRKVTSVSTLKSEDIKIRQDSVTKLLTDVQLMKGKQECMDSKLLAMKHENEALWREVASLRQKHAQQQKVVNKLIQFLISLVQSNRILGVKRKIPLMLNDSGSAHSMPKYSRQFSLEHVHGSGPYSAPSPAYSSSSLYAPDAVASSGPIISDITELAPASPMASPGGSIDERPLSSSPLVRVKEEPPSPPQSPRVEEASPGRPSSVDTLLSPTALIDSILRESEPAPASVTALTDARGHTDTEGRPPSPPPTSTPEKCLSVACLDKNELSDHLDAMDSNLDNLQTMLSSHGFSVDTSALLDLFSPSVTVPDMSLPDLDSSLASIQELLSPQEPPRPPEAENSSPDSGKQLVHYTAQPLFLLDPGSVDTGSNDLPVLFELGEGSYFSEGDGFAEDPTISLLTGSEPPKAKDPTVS
# Outline: as §1
# SPIC = target: T2, SPIC (Homo sapiens, UniProt Q8N5J4 1-248); details: protein: recombinant; tags: N-terminal GST; dsDNA, one strand shown
# T2 sequence: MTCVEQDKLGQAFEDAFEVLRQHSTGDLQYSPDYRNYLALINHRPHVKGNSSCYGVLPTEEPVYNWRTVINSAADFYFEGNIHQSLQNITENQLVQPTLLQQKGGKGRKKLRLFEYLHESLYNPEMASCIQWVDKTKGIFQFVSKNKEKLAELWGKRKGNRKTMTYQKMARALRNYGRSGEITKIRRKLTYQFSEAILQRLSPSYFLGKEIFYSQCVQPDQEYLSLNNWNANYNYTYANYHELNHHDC
# Outline: as §1
# ELF4 = ELF4 (Homo sapiens, UniProt Q99607 1-663); details: protein: recombinant; tags: N-terminal GST; dsDNA, one strand shown
# ELF4, sequence (Q99607 whole entry): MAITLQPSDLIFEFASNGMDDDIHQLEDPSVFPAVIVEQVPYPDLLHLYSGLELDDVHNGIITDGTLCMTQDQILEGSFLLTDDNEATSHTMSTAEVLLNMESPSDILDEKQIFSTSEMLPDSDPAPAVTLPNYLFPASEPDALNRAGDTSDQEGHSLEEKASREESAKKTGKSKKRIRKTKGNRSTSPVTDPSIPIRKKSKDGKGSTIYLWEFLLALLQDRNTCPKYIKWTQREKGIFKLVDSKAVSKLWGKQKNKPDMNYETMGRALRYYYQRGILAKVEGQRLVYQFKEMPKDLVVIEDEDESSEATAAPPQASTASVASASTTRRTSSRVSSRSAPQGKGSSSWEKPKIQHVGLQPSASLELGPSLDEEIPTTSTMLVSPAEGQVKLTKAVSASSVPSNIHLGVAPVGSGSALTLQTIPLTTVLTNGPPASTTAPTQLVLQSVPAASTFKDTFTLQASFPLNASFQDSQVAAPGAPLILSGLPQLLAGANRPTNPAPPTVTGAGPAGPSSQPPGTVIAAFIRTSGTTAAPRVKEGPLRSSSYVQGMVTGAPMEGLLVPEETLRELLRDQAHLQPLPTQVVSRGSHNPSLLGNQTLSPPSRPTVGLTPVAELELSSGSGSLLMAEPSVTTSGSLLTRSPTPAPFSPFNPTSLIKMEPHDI
# Outline: as §1
# ELK4 = target: T3, ELK4 (Homo sapiens, UniProt P28324-2 1-405); details: protein: recombinant; tags: N-terminal GST; dsDNA, one strand shown
# T3 sequence: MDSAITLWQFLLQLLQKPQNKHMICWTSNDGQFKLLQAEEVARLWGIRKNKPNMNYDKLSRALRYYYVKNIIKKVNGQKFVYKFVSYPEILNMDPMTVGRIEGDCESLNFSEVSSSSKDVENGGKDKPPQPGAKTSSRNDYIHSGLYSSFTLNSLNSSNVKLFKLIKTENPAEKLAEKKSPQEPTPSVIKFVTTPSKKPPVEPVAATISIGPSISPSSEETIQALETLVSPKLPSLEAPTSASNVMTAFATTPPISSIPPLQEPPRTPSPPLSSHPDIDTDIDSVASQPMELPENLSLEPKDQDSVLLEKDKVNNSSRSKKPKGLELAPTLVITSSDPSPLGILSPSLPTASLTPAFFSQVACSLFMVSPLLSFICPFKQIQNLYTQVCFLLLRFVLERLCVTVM
# Outline: as §1
# ETV2 = target: T4, ETV2 (Homo sapiens, UniProt O00321 1-342); details: protein: recombinant; tags: N-terminal GST; dsDNA, one strand shown
# T4 sequence: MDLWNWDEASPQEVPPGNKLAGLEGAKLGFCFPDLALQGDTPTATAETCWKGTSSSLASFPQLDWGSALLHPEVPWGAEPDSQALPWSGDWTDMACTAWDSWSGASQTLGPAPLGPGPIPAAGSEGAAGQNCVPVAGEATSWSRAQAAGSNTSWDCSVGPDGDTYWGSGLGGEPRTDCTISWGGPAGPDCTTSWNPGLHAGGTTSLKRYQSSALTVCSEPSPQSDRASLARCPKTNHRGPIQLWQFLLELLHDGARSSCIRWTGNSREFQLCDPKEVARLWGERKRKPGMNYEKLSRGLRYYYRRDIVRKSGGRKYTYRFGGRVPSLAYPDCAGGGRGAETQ
# Outline: as §1
# ELF3 = target: T5, ELF3 (Homo sapiens, UniProt P78545 1-371); details: protein: recombinant; tags: N-terminal GST; dsDNA, one strand shown
# T5 sequence: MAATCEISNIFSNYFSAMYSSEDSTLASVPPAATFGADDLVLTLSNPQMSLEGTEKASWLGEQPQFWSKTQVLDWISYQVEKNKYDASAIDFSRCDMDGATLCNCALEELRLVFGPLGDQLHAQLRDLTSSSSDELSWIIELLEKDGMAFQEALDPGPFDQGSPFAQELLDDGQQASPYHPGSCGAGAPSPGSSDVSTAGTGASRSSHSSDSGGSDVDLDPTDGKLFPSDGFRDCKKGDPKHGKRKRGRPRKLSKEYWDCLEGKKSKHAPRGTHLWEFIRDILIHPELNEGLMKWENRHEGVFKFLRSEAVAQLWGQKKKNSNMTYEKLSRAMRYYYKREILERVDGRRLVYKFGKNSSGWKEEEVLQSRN
# Outline: as §1
# CRX = CRX (Homo sapiens, UniProt O43186 1-299); details: protein: recombinant; tags: N-terminal GST; dsDNA, one strand shown
# CRX, sequence (O43186 whole entry): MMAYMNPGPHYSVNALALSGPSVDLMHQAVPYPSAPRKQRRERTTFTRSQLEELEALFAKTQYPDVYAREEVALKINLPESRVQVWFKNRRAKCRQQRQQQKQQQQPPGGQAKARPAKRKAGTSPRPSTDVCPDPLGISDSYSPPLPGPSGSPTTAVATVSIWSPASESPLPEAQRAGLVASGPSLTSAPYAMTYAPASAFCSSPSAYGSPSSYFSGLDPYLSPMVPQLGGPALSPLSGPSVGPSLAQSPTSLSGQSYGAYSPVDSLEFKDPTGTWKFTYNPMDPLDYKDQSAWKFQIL
# Outline: as §1
# ETV1 = ETV1 (Homo sapiens, UniProt P50549 1-477); details: protein: recombinant; tags: N-terminal GST; dsDNA, one strand shown
# ETV1, sequence (P50549 whole entry): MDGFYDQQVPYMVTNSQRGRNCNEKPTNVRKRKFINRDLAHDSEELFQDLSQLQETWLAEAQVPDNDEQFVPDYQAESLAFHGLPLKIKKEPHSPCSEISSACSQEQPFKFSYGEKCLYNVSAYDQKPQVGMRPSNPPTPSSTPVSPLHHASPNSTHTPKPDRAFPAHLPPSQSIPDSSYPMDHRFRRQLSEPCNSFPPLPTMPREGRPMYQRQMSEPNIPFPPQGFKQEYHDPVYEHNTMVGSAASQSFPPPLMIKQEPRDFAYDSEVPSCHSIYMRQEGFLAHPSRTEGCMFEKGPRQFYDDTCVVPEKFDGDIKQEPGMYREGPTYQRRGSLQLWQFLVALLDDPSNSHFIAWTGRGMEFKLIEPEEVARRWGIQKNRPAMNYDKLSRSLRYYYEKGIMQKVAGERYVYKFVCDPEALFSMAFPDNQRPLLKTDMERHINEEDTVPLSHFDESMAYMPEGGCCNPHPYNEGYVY
# Outline: as §1
# ERF = target: T6, ERF (Homo sapiens, UniProt P50548 1-548); details: protein: recombinant; tags: N-terminal GST; dsDNA, one strand shown
# T6 sequence: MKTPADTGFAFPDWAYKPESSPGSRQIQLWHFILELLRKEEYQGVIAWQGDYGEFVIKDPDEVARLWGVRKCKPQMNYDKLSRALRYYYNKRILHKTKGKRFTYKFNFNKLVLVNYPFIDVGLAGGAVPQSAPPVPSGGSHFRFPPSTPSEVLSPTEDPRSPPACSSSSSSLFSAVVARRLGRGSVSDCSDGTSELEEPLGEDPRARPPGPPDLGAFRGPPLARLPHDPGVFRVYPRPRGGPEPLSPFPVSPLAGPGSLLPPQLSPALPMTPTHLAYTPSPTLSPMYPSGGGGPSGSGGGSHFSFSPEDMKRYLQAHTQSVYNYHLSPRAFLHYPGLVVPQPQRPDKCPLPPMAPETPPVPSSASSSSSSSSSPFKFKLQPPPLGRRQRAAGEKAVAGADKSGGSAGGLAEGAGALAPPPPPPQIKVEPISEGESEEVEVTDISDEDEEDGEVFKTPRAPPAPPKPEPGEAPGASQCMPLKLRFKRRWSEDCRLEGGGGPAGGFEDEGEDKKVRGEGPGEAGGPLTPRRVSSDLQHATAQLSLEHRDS
# Outline: as §1
# ETV3L = target: T7, ETV3L (Homo sapiens, UniProt Q6ZN32 1-361); details: protein: recombinant; tags: N-terminal GST; dsDNA, one strand shown
# T7 sequence: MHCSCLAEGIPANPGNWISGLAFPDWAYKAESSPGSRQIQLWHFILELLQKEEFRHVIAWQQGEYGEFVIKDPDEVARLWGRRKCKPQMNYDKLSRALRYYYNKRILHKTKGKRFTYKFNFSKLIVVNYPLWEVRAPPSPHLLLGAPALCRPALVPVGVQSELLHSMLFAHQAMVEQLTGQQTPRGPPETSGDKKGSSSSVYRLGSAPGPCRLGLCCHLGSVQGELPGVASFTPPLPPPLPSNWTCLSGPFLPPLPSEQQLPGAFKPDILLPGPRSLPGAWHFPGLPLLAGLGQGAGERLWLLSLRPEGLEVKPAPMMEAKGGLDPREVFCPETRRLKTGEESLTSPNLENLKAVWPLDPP
# Outline: as §1
# ETS2 = target: T8, ETS2 (Homo sapiens, UniProt P15036 1-469); details: protein: recombinant; tags: N-terminal GST; dsDNA, one strand shown
# T8 sequence: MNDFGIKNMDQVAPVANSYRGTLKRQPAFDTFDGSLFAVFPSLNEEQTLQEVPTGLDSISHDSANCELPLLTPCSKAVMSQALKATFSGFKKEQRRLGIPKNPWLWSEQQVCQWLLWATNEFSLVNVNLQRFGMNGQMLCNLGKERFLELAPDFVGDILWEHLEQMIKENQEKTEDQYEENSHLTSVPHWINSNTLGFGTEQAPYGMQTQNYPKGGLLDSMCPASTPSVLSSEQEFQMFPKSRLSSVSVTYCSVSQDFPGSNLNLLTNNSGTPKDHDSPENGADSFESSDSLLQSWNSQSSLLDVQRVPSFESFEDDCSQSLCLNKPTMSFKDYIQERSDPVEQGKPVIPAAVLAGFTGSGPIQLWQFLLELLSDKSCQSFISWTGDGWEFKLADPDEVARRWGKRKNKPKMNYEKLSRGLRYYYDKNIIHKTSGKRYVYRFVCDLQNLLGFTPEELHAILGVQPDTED
# Outline: as §1
# SPDEF = target: T9, SPDEF (Homo sapiens, UniProt O95238 1-335); details: protein: recombinant; tags: N-terminal GST; dsDNA, one strand shown
# T9 sequence: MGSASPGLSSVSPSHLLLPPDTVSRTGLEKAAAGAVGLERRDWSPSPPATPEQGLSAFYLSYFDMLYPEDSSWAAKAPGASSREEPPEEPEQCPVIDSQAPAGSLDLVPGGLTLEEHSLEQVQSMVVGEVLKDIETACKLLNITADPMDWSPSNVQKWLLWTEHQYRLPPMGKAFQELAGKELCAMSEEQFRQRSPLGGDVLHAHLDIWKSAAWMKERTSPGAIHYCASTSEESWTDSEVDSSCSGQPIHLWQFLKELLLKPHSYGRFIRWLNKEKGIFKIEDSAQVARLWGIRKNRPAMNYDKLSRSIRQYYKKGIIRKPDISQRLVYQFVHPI
# Outline: as §1
# ETV7 = target: T10, ETV7 (Homo sapiens, UniProt Q9Y603 1-341); details: protein: recombinant; tags: N-terminal GST; dsDNA, one strand shown
# T10 sequence: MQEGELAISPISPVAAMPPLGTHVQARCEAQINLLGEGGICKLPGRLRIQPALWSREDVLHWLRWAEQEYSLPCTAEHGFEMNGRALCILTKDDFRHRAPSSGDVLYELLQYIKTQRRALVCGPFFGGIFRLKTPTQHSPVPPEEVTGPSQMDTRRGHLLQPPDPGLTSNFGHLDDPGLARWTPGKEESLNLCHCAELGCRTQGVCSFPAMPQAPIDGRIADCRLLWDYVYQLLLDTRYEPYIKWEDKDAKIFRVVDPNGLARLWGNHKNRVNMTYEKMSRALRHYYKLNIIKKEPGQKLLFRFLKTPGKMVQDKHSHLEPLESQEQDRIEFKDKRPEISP
# Outline: as §1
# ELF5 = target: T11, ELF5 (Homo sapiens, UniProt Q9UKW6-2 1-255); details: protein: recombinant; tags: N-terminal GST; dsDNA, one strand shown
# T11 sequence: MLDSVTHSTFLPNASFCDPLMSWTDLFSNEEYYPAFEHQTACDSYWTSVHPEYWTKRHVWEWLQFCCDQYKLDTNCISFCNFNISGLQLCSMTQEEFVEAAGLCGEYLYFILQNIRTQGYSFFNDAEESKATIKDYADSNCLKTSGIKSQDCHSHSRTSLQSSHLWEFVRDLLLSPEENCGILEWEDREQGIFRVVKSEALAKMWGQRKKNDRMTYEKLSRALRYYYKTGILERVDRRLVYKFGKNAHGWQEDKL
# Outline: as §1
# ETV3 = target: T12, ETV3 (Homo sapiens, UniProt P41162-2 1-143); details: protein: recombinant; tags: N-terminal GST; dsDNA, one strand shown
# T12 sequence: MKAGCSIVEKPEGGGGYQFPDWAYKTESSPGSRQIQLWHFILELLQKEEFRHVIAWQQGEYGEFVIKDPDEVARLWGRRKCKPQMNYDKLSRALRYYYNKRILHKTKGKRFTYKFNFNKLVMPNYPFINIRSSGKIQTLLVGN
# Outline: as §1
# ETV6 = ETV6 (Homo sapiens, UniProt P41212 1-452); details: protein: recombinant; tags: N-terminal GST; dsDNA, one strand shown
# ETV6, sequence (P41212 whole entry): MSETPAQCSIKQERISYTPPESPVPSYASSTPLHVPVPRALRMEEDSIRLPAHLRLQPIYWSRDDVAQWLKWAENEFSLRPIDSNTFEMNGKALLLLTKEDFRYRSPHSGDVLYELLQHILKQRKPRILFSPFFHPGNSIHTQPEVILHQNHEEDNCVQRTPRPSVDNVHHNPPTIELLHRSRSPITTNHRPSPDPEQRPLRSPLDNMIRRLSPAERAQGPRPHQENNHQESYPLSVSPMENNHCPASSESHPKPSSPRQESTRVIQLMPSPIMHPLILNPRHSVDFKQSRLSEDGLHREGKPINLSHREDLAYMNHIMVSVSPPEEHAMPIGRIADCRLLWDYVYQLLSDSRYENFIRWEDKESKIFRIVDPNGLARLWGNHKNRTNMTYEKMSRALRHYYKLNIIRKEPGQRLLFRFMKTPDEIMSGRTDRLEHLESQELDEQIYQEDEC
# Outline: as §1
sequence,measurement,setting,value
TTCCAA,binding signal,FEV,"1.26 fold enrichment (6-mer frequency, TF over GST control)"
same,binding signal,ETV5,"1.18 fold enrichment (6-mer frequency, TF over GST control)"
same,binding signal,HSF1,"1.47 fold enrichment (6-mer frequency, TF over GST control)"
same,binding signal,SPIC,"1.31 fold enrichment (6-mer frequency, TF over GST control)"
same,binding signal,ELF4,"1.27 fold enrichment (6-mer frequency, TF over GST control)"
same,binding signal,ELK4,"1.31 fold enrichment (6-mer frequency, TF over GST control)"
same,binding signal,ETV2,"1.29 fold enrichment (6-mer frequency, TF over GST control)"
same,binding signal,ELF3,"1.16 fold enrichment (6-mer frequency, TF over GST control)"
same,binding signal,CRX,"1.39 fold enrichment (6-mer frequency, TF over GST control)"
same,binding signal,ETV1,"1.21 fold enrichment (6-mer frequency, TF over GST control)"
same,binding signal,ERF,"1.27 fold enrichment (6-mer frequency, TF over GST control)"
same,binding signal,ETV3L,"1.3 fold enrichment (6-mer frequency, TF over GST control)"
same,binding signal,ETS2,"1.25 fold enrichment (6-mer frequency, TF over GST control)"
same,binding signal,SPDEF,"1.29 fold enrichment (6-mer frequency, TF over GST control)"
same,binding signal,ETV7,"1.27 fold enrichment (6-mer frequency, TF over GST control)"
same,binding signal,ELF5,"1.21 fold enrichment (6-mer frequency, TF over GST control)"
same,binding signal,ETV3,"1.22 fold enrichment (6-mer frequency, TF over GST control)"
same,binding signal,ETV6,"1.29 fold enrichment (6-mer frequency, TF over GST control)"
